Hit rate of the full screen: of about 2,400 compounds, about 580 (24%) were called active. The list is a sample of the results. Values without a mark were called inactive.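 Rule for the calls: active = activity change at or above the mean plus 3 SD of buffer wells without dofetilide, per plate; inactive = the rest.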

Sequence of Potassium voltage-gated channel subfamily KQT member 2 (Rattus norvegicus) (O88943 whole entry, looked up): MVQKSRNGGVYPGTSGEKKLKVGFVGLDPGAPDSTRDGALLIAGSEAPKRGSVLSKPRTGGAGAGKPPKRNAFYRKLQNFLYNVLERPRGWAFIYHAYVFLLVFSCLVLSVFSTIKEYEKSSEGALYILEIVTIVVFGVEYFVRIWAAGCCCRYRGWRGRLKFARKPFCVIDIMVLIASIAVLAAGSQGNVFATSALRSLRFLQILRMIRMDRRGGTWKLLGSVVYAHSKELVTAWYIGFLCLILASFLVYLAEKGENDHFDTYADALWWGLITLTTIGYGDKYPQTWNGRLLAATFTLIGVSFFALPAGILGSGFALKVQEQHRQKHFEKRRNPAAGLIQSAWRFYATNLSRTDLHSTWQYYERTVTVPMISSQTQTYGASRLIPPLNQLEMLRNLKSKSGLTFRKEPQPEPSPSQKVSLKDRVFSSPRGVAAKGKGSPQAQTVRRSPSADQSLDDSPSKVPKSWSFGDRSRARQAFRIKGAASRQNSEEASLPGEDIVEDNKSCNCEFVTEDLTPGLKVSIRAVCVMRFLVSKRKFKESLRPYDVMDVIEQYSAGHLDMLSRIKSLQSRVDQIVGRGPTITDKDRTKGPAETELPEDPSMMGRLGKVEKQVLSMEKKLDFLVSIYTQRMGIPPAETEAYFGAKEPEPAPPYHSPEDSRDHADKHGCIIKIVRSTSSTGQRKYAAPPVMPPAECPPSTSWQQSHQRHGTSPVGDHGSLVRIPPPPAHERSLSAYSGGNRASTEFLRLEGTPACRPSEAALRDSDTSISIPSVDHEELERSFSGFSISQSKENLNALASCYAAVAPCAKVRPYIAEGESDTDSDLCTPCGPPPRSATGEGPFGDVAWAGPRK

The assay addresses Potassium voltage-gated channel subfamily KQT member 2 (Rattus norvegicus) (UniProt O88943). Put plainly: KCNQ2 potentiation in CHO cells – cell-based, FluxOR thallium flux, counter-screen for hERG block protector project, confirmation (AID 1942).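 Note: normalized value minus buffer-control mean plus three SD of buffer wells.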 Conditions: FluxOR thallium flux fluorescence, at 10 µM, active compounds read high. A general note: A counterscreen serves to expose hits that act by an unwanted route or on another target.
With `CC(=O)c1c(C)[nH]c(-c2ccccc2)nc1=S`, the activity change, less the hit threshold is -7.7%.
On to `CCC(C)(C)NC(=O)c1ccc(Sc2nncn2C)c([N+](=O)[O-])c1`, for which the activity change, less the hit threshold was -20.1%.
The same measure for `O=C(Nc1nc2c(F)cc(F)cc2s1)C1COc2ccccc2O1` (stereo not given): -25.7%; for `COc1ccc(NC(=O)COC(=O)c2c(C)noc2C)c(OC)c1`: -8.1%; for `Cc1ccnc(SCCn2c(N3CC(C)OC(C)C3)nc3c2c(=O)n(C)c(=O)n3C)n1` (stereo not given): -16.5%.
Under `Cc1ccc2c(Cl)cc(Cl)c(OCC(=O)NC3CCS(=O)(=O)C3)c2n1` (stereo not given) stands -23.4%.
Under `CCC(Cc1ccccc1)n1c(=S)[nH]c2ccccc2c1=O` (stereo not given) stands -14%; under `O=C(Cn1nc(-c2ccccc2)c2ccccc2c1=O)Nc1ccc(O)cc1`, -25.7%; under `CCOc1ccc(S(=O)(=O)N2CCN(Cc3ccc4c(c3)OCO4)CC2)cc1C`, -28.7%.
Consider `O=c1oc2ccccc2c(Cl)c1CN1CCCCC1`, for which the activity change, less the hit threshold was 8.6% (active).
The same measure for `Cc1oc2cc(O)ccc2c(=O)c1N1C(=O)c2ccccc2C1=O`: -14.7%.
For the compound `CC(C)C(=O)Nc1ccc2c(c1)Cc1cc(NC(=O)C(C)C)ccc1-2`, the activity change, less the hit threshold was -17.9%.
Consider `Cc1cc(C)c(C(=O)c2ccc(C(=O)N3CCCCC3)cc2)c(C)c1`, for which the activity change, less the hit threshold was 9.9% (active).
Under `COC(=O)c1ccc(C(=O)NC(=S)Nc2nc3c(s2)CC(C)CC3)cc1` (stereo not given) stands -11.7%; under `COc1ccc(C(=O)NNC(=O)C(=O)NC2CCCCC2)cc1`, -1.7%; under `Nc1cc(-c2ccc(Br)cc2)[nH]n1`, -23.7%.
The same measure for `COc1ccc(CCNC(=O)CSc2ccc3nnc(CCNC(=O)c4ccccc4)n3n2)cc1OC`: -18.6%; for `Cc1nn(CC(=O)Nc2ccc(C(=O)N3CCCC3)cc2)c(=O)c2ccccc12`: 11.5% (active); for `Cc1ccc(C2C(C#N)=C(N)OC3=C2C(=O)CC(C)(C)C3)s1` (stereo not given): -16.9%.
Under `O=C1CCCN1C(=O)COc1ccccc1[N+](=O)[O-]` stands -15.5%; under `Cc1ccc(OCc2ccoc2C(=O)O)cc1C`, 23.9% (active).
For the compound `Cc1nc(-c2cc(C#N)c(Sc3ccc(Cl)cc3Cl)nc2C)cs1`, the activity change, less the hit threshold is -16.9%.
The same measure for `CCSc1nnc(NC(=O)CC(C)C)s1`: -11.1%; for `CC1=NN(C(=O)c2ccccc2Br)C(O)(c2ccc(Cl)cc2)C1` (stereo not given): -27.3%.
The same measure for `CC(C)C(=O)Nc1c(-c2ccccc2F)c(=O)c2ccccc2n1C`: -21.5%.
The same measure for `Cc1ccc(N=Cc2cc(Cl)cc(Cl)c2O)nc1`: 22.5% (active).
For the compound `CCCNC(=O)CN1C(=O)NC(Cc2c[nH]c3ccccc23)C1=O` (stereo not given), the activity change, less the hit threshold is -17.5%.
Under `O=C(NC1CCCCC1)c1ccc(COCC(F)(F)F)o1` stands -5%; under `CCOC(=O)N1CCC(N2C(=O)c3ccccc3C2Nc2cccnc2)CC1` (stereo not given), -1.9%; under `Cc1ccc(C)c(NC(=S)c2nc3ccccc3s2)c1`, -7.6%.
The same measure for `Cc1ccc(-n2c(=S)[nH]c3sc4c(c3c2=O)CCC4)cc1`: 0.2% (active); for `O=C(CCc1ccccc1)Nc1nccs1`: -23.4%; for `Cc1cnc(C(=O)Nc2nccs2)cn1`: -18.4%.
Under `COc1cc(S(=O)(=O)NCC2COCCO2)ccc1-n1cnnn1` (stereo not given) stands -13.9%.
`O=C1C=C(Nc2cccc3cccnc23)c2ccccc2C1=O`: the activity change, less the hit threshold is -8.1%.
For `COc1cc(S(=O)(=O)n2cnc(C)c2)ccc1Cl`, the activity change, less the hit threshold was -21.2%.
The same measure for `CC(C)c1cccc(C(C)C)c1NC(=O)COC(=O)[C@H](C)NC(N)=O`: -17.5%; for `CC(C)(C)c1ccc(Cn2nc(CC(=O)O)c3ccccc3c2=O)cc1`: -4.4%.
Take `COc1cccc(NC(=O)c2nn(-c3ccc(OC)cc3OC)c(=O)c3ccccc23)c1`: the activity change, less the hit threshold is -13.8%.
Take `O=c1ccc(N=Nc2ccccc2)ccc1O`: the activity change, less the hit threshold is 87.6% (active).
Take `COc1cc(C(=O)Nc2ccc(O)cc2C(=O)O)ccc1OC(C)=O`: the activity change, less the hit threshold was -10.8%.
The same measure for `CCOc1ccc(/C=C2/SC(=O)NC2=S)cc1`: 83.5% (active).
Turning to `CN(C)c1oc(-c2ccccc2[N+](=O)[O-])nc1C#N`, the activity change, less the hit threshold was -6.7%.
The same measure for `FC(F)(F)c1cnc2c(c1)[nH]c(=S)n2-c1ccc(Cl)cc1`: -2.4%; for `CCc1ccc(NC(=O)C(=O)NNC(=O)c2cccs2)cc1`: 67.5% (active).
Under `O=C(Nn1c(O)c(C=C2N=c3ccccc3=N2)sc1=S)c1cccc(Cl)c1` stands -23.1%; under `CCOC(=O)c1cc2c(nc1NC(=S)NCc1ccccc1)CCCC2`, -13.9%.
Under `COc1cccc(OCC(=O)NNC(=O)C(=O)Nc2cccc(C)c2)c1` stands 33.1% (active); under `C=CCN(CC=C)C(=S)NC(=O)/C=C/c1ccc(OC)cc1`, -0.6%; under `COC(=O)c1ccc(CSc2ncnc3sc(C)c(C)c23)o1`, -6.5%.
Consider `C/C(=N/NC(=S)Nc1cccc(C)c1)c1cccc([N+](=O)[O-])c1`, for which the activity change, less the hit threshold is -13.2%.
As for `Oc1ccc(/C=N/Nc2nccnc2Cl)c(O)c1`, the activity change, less the hit threshold is 6.2% (active).
The same measure for `O=C(Nc1ncc(Cc2ccc(C(F)(F)F)cc2)s1)c1ccc(-c2cccc([N+](=O)[O-])c2)o1`: -12.3%.
The same measure for `O=C(CCNC(=O)C1CCN(S(=O)(=O)c2ccc(F)cc2)CC1)NCc1ccc(Cl)cc1`: -18.1%; for `CN(C1=C(NC(=O)c2ccccc2)C(=O)c2ccccc2C1=O)C1CCS(=O)(=O)C1` (stereo not given): -3.2%.
Under `CCOC(=O)N/N=C/C=C/c1ccccc1[N+](=O)[O-]` stands 5.2% (active).
As for `S=c1[nH]nc(Cc2ccc(Br)cc2)n1/N=C/c1ccc(Cl)cc1`, the activity change, less the hit threshold is -13.3%.
Under `CC1Cc2ccccc2N1C(=S)NC(=O)C1(C)CC1(Cl)Cl` (stereo not given) stands 38.1% (active); under `COc1ccc(-c2nn(-c3ccccc3)cc2C(=O)Nc2cccc(C(=O)O)c2)cc1[N+](=O)[O-]`, -18.7%; under `CCOC(=O)c1cnc(-n2nc(C)cc2C)nc1Nc1cccc(C(=O)O)c1`, -13.4%.
The same measure for `CCCCn1nc(NC(=O)COC)c2cc3ccc(C)cc3nc21`: -8.8%; for `Brc1ccc(-c2csc(N3CCCCCC3)n2)cc1`: -13.8%.
Under `CCOC(=O)C1=C(c2ccccc2)NC(=O)NC1c1ccc(O)c(Cl)c1` (stereo not given) stands 0.1% (active); under `CCOc1cc(/C=C2/C(=O)ON=C2C)ccc1O`, -11.8%.
As to `COc1cc(CCC(=O)NNC(=O)c2ccc(C)cc2)cc(OC)c1OC`, the activity change, less the hit threshold is -8.9%.
The same measure for `COc1cc(/C=C2/C(=O)NN(c3ccccc3)C2=O)cc(Br)c1O`: -17.5%; for `Cc1cc(C)c(S(=O)(=O)NCc2ccccn2)c(C)c1`: -18.8%; for `CCN1CCN(C(=O)c2ccc(Cn3c(=O)[nH]c4cc(OC)c(OC)cc4c3=O)cc2)CC1`: -7.7%.
The same measure for `O=c1cc(-c2ccccc2)cc(-c2ccccc2)n1O`: 57.6% (active); for `O=C(NC(=S)Nc1nc(-c2ccccc2)cs1)c1cncc(Br)c1`: -12.3%; for `Cc1ccccc1NC(=O)CN1C(=O)S/C(=C\c2ccc(-c3cccc(C(=O)O)c3C)o2)C1=O`: -22.4%.
Under `COc1ccc(NC(=O)CSCC(=O)Oc2c(OC)cccc2OC)cc1` stands -22.1%; under `c1ccc(-c2n[nH]c(-c3ccccn3)n2)cc1`, 5.9% (active); under `O=[N+]([O-])c1ccc(O)c2ncccc12`, 22.1% (active).
`Cc1cccc(NC(=S)c2nc3ccccc3s2)c1`: the activity change, less the hit threshold was -23.6%.
The same measure for `COc1ccc(NC(=O)c2ccc(NC3=NC4CS(=O)(=O)CC4S3)cc2)cc1` (stereo not given): -19.9%.
Under `N#Cc1ccc(-c2nc3ccc(Br)cc3c(=O)n2O)cc1` stands 17.3% (active); under `CC1Cc2ccccc2N1C(=S)NC(=O)c1ccco1` (stereo not given), -3.3%.
The same measure for `O=C(COC(=O)c1cc[n+]([O-])cc1)Nc1cc([N+](=O)[O-])ccc1Cl`: -11.7%; for `O=C(NC(=S)Nc1cccc(C(F)(F)F)c1)c1csnn1`: 115% (active).
On to `N#Cc1ccc(-c2nc3cc(Cl)ccc3c(=O)n2O)cc1`, for which the activity change, less the hit threshold is 1.6% (active).
Under `C/C(=C/CCC(C)C1CCC2(C)C3CCC4C(C)(C)C(=O)CCC4(C)C3=CCC12C)C(=O)O` (stereo not given) stands -17.4%; under `C=CCn1c(N2CCCCCC2)nc2c1c(=O)n(C)c(=O)n2C`, -13.9%; under `Cc1cc(C)n(-c2nc3sc4c(c3c(=O)[nH]2)CCCC4)n1`, 6.2% (active).
The same measure for `C=CCSC1=C(C#N)C(c2ccccc2)CC(=O)N1` (stereo not given): -23.3%; for `Cc1ccc(CS(=O)(=O)c2ncc(Cl)c(C(=O)Nc3nnc(C)s3)n2)cc1`: -0.8%.
As to `Cc1ccc(CN2CCN(/N=C/c3ccc(O)c(O)c3)CC2)cc1`, the activity change, less the hit threshold is -3.7%.
Turning to `Oc1oc(-c2cccc3ccccc23)nc1/C=N/c1nccs1`, the activity change, less the hit threshold was 13.4% (active).
Under `N=C1S/C(=C\c2ccco2)C(=O)N1c1nccs1` stands -12%; under `Cc1cc(S(=O)(=O)N2CCOCC2)ccc1OCC(=O)NCc1ccco1`, -12.9%; under `C/C(=C/CCC(C)[C@H]1CC[C@@]2(C)C3=C(CC[C@]12C)[C@@]1(C)CCC(=O)C(C)(C)[C@@H]1CC3)C(=O)O` (stereo not given in full), -36.3%.
The same measure for `COc1ccc(C(=O)NNC(=O)C(=O)Nc2ccc(C)c(Cl)c2)cc1`: -0.2%; for `Oc1c(N=NC(=S)Nc2ccccc2F)c2ccccc2n1Cc1ccccc1`: -9.8%.
The same measure for `C=CCN(c1ccc(Cl)cc1)S(=O)(=O)c1cccc(C(=O)O)c1`: 4.4% (active); for `Cc1ccc(Cc2c[nH]c(=S)s2)cc1`: 52.8% (active).

The values are drawn from PubChem BioAssay AID1942 (Johns Hopkins Ion Channel Center, 2009).
